According to PubChem BioAssay:
Unmarked numbers belong to inactive results. How the calls were made is not given here.

target: Pantothenate synthetase (Mycobacterium tuberculosis (strain ATCC 25618 / H37Rv)) (UniProt P9WIL5); assay: Coupled enzyme confirmation of inhibitors against recombinant Mtb PanC (AID 375); settings: coupled enzyme assay; at 10 µM, hits give high values;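 further: 0% = full reaction with vehicle and 100% = no enzyme background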
Sequence (P9WIL5 whole entry, looked up): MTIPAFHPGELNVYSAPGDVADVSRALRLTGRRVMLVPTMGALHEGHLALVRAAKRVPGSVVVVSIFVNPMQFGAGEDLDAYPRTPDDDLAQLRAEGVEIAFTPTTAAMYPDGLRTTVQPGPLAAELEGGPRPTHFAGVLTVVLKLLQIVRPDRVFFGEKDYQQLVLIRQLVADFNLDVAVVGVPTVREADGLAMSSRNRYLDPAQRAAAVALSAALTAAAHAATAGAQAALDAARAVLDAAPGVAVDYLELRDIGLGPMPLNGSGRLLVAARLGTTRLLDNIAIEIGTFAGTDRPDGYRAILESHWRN

| Structure (SMILES) | inhibition [%] |
| --- | --- |
| CCOc1ccccc1N(CC(=O)N1CCCCCC1)S(C)(=O)=O | 0 |
| O=C(c1ccc(Cl)s1)N1CCN(c2nc3ccccc3s2)CC1 | 6 |
| CN(C)S(=O)(=O)c1ccc2c(c1)C(CC(=O)O)OC2=O (stereo not given) | 4 |
| CCOc1ccccc1OCC(=O)Nc1nnc(COC)s1 | 4 |
| COc1cccc(OCc2nc3ccccc3[nH]2)c1 | 0 |
| CCCCN(CCCNC(=O)C1CCN(S(=O)(=O)CC)CC1)c1ccccc1 | 0 |
| COc1ccc(CCNC(=O)COc2ccc(S(=O)(=O)N3CCOCC3)cc2)cc1 | 6 |
| CC(=O)Nc1ccc(NS(=O)(=O)C(F)(F)F)cc1 | 0 |
| Cc1ccccc1Nc1cc2ccccc2c(=O)[nH]1 | 2 |
| Cn1c([N+](=O)[O-])cnc1COC(N)=O | 0 |
| CCOc1ccc(NC(=O)C2CC(=O)N(C(C)C)C2)cc1 (stereo not given) | 2 |
| CCCCN1C(=O)C2C(C(=O)Nc3cccc(OC)c3)C3C=CC2(O3)C1C(=O)NC1CCCCC1C (stereo not given) | 0 |
| O=C(O)C1CCCN1C(=O)Nc1ccc(F)cc1 (stereo not given) | 2 |
| CSc1ccc(-c2nc(CSCC(=O)N3CCOCC3)c(C)o2)cc1 | 0 |
| Cc1ccc2nc(NC(=O)CN(C)S(=O)(=O)c3cccc4nsnc34)sc2c1 | 0 |
| Cc1ccccc1OCCCN1C(=O)C(=O)c2cccc(C)c21 | 0 |
| CCOC(=O)c1cc(-c2ccccc2)sc1N | 3 |
| Cn1c(=O)c2c(nc(NCCNC(=O)c3ccco3)n2Cc2ccccc2Cl)n(C)c1=O | 0 |
| O=C(O)CCc1ccc(-c2cccs2)n1CCC(=O)O | 1 |
| COC(=O)Cn1c(=O)c2c(nc3n2CC(C)CN3c2ccc(C)c(C)c2)n(C)c1=O (stereo not given) | 4 |

| Structure (SMILES) | inhibition [%] |
| --- | --- |
| Cc1ccnc(SCCn2c(N3CCCCC3)nc3c2c(=O)n(C)c(=O)n3C)n1 | 0 |
| CCOC(=O)c1cc2sccc2n1Cc1ccccc1 | 1 |
| O=C(Nn1cnnc1)C1Cc2ccccc2CN1S(=O)(=O)c1ccc(F)cc1 (stereo not given) | 0 |
| CC(=O)NC(C)C(=O)OCc1ccc(Cl)cc1Cl (stereo not given) | 0 |
| CCC(C)NC(=O)C1CCCN(S(=O)(=O)c2ccc(-n3cnnn3)cc2)C1 (stereo not given) | 0 |
| COc1ccc(CN(CC(=O)NCC2CCCO2)C(=O)CNS(=O)(=O)c2ccc(C)cc2)cc1 (stereo not given) | 9 |
| CC1CCCCC1NC(=O)CCCc1nc2ccccc2c(=O)[nH]1 (stereo not given) | 0 |
| N#Cc1ccc(CSc2nnc(-c3cnccn3)o2)cc1 | 5 |
| CN(C)S(=O)(=O)c1ccc(/C(O)=C2/C(=O)C(=O)N(CCN3CCCCC3)C2c2cccnc2)cc1 (stereo not given) | 0 |
| O=C(O)CCCc1ccccc1 | 0 |
| c1ccc(-c2ccc(C(c3ccccc3)n3ccnc3)cc2)cc1 (stereo not given) | 3 |
| C=C(C)Cn1c(-c2ccccc2)nc2ccccc21 | 0 |
| Cc1ccc(NC(=O)CSc2nnc(-c3ccncc3)n2C)cc1C | 0 |
| CCOc1ccccc1C(=O)Nc1nnc(CC)s1 | 0 |
| CCOC(=O)C1CCN(C(=O)C2(NC(=O)Nc3ccccc3Cl)CCCCC2)CC1 | 0 |
| COc1ccccc1N1CCN(C(=O)c2oc3cc(C)c(C)cc3c2C)CC1 | 0 |
| CCS(=O)(=O)c1nc2ccccc2n1CC(=O)N1CCCCC1 | 6 |
| CC(C)NCC(O)COc1cccc2[nH]ccc12 (stereo not given) | 0 |
| NC(=O)C1(N2CCCCC2)CCN(CC(=O)Nc2cc(Cl)ccc2Cl)CC1 | 3 |
| O=S(=O)(NCCc1ccccc1F)c1cccc(S(=O)(=O)N2CCOCC2)c1 | 0 |
